Inconclusive results are not listed. Active and inactive are the calls of the source. How the source made its calls: active means hit-call score of the fitted dose curve at least 0.9, where 1 is the maximum; inconclusive means response in the unintended direction; inactive means score below 0.9.

This test is described as follows: Tanguay_ZF_120hpf_PFIN_legacy: (Legacy) Oregon State University Tanguay Lab 120 Hour Post-fertilization zebrafish Assay for Pectoral Fin Malformation (AID 2283648).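 Further: each larva judged yes or no for fin defect by brightfield with dead larvae skipped.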 The procedure:
Tanguay_ZF_120hpf_legacy is a whole embryo, multiplexed endpoint assay using zebrafish larvae exposed for 120 hours post fertilization on a 96-well plate.Tanguay_ZF_120hpf_PFIN_legacy is one of one assay component(s) measured or calculated from the Tanguay_ZF_120hpf_legacy assay. It is designed to make measurements of zebrafish development as detected with brightfield microscopy of developing zebrafish embryos.Data from the assay component Tanguay_ZF_120hpf_PFIN_legacy was analyzed into 1 assay endpoints. This assay endpoint, Tanguay_ZF_120hpf_PFIN_legacy, was analyzed in the positive analysis fitting direction relative to DMSO as the negative control and baseline of activity. Using a type of morphology reporter, gain-of-signal activity can be used to understand changes in developmentals as they relate to the whole embryo. To generalize the intended target to other relatable targets, this assay endpoint is annotated to the zebrafish development intended target family, where the subfamily is pectoral fin morphogenesis.
Zebrafish husbandry: Tropical 5D wild-type adult zebrafish were housed in at an approximate density of 1000 per 100 gallon tank at the Sinnhuber Aquatic Research Laboratory, Oregon State University, Corvallis, OR. Each tank was kept at standard laboratory conditions of 28C on a 14-h light/10-h dark photoperiod in fish water consisting of reverse osmosis water supplemented with a commercially available salt (Instant Ocean). Spawning funnels were placed into the tanks the night prior, and embryos were collected and staged. To increase bioavailability, the chorion was enzymatically removed using pronase (63.6mg/ml, >/= 3.5U/mg, Sigma-Aldrich: P5147) at 4 hours post fertilization (hpf) using a custom automated dechorionator.Chemical exposures: Six hpf dechorionated embryos were placed 1 embryo per well in a 96-well plate prefilled with 90 ul of EM using automated embryo placement systems (AEPS). Ten microliters of each row of dilution plate 2 was added to 2 exposure plates. The final DMSO concentration used was 0.64% (vol/vol). Thirty-two embryos were also exposed to 5uM trimethyltin chloride (positive control). Plates were sealed to prevent evaporation and foil covered to reduce light exposure and kept in a 28C incubator. Embryos were statically exposed until 120 hpf. At 24 hpf, embryos were assessed for photomotor response using a custom photomotor response analysis tool (PRAT) and for developmental toxicity endpoints (MO24: mortality at 24 hpf, DP: developmental progression, SM: spontaneous movement, and NC: notochord distortion). At 120 hpf, locomotor activity was measured using Viewpoint Zebralab and assessed for 18 endpoints. Zebrafish acquisition and analysis program (ZAAP), a custom program designed to inventory, acquire, and manage zebrafish data, was used to collect developmental endpoints as either present or absent (i.e., binary responses were recorded). If mortality occurred for an embryo (at either 24 or 120 hpf), the non-mortality endpoints were not measured.
With `CCCN(CCC)c1c([N+](=O)[O-])cc(C(C)C)cc1[N+](=O)[O-]`, the compound was classed as inactive.

In the case of `O=[N+]([O-])c1ccc(Cl)c(Cl)c1`, the result was inactive.

With `OCC1CO1` (stereo not drawn), the compound was called inactive.

Regarding `CCCCN(CCCC)SN(C)C(=O)Oc1cccc2c1OC(C)(C)C2`, the result was inactive.

As for `CC(C)(C)OOC(C)(C)C`, the outcome was inactive.

Turning to `CCC1(c2ccccc2)C(=O)N=C(O)NC1=O` (stereo not drawn), the outcome was inactive.

As to `CC(Cc1ccc(OCC(=O)O)cc1)NCC(O)c1csc(C(F)(F)F)n1` (stereo not drawn), the outcome was inactive.

On to `O=C(O)C(Cl)Cl`, for which the result was inactive.

The term AC50 denotes the concentration at which the activity in the assay is half-maximal. Turning to `CCC(C)(C)c1ccc(O)cc1`, the AC50 is 22.2 µM (active).

`c1ccc(OP(Oc2ccccc2)Oc2ccccc2)cc1`: the call was inactive.

Take `CCOc1ccc(C(C)(C)COCc2cccc(Oc3ccccc3)c2)cc1`: the outcome was inactive.

On to `Cc1ccc([N+](=O)[O-])cc1C`, for which the compound was classed as inactive.

Take `CCOP(=S)(Oc1ccc([N+](=O)[O-])cc1)c1ccccc1` (stereo not drawn): the compound was classed as inactive.

Regarding `Cc1ccc(O)cc1C`, the compound was classed as inactive.

Consider `c1cc2c3c(cccc3c1)CC2`, for which the compound was classed as inactive.

As to `O=P1(N(CCCl)CCCl)NCCCO1` (stereo not drawn), the outcome was inactive.

As to `CCCCN(CCCC)N=O`, the call was inactive.

Regarding `CSC(C)(C)C=NO`, the compound was classed as inactive.

Regarding `ClC(Cl)c1ccccc1`, the call was inactive.

On to `O=P(Oc1ccccc1)(Oc1ccccc1)Oc1ccccc1`, for which the compound was called inactive.

With `CCOC(=O)c1ccccc1C(=O)OCC`, the call was inactive.

For `CCCCCCCc1ccc(O)cc1`, the compound was called inactive.

Turning to `Nc1cc2c3c(c1)C(c1ccccc1)=N[C@@H](NC(=O)c1cccnc1)C(=O)N3CC2`, the call was inactive.

Turning to `CCNc1nc(Cl)nc(NC(C)(C)C)n1`, the outcome was inactive.

For `O=C(O)C1C(C(=O)O)C2(Cl)C(Cl)=C(Cl)C1(Cl)C2(Cl)Cl` (stereo not drawn), the result was inactive.

Consider `CC(Cl)(Cl)C(=O)O`, for which the outcome was inactive.

For the compound `O=[N+]([O-])c1ccccc1`, the outcome was inactive.

Consider `CCCCc1ccccc1`, for which the result was inactive.

For the compound `[N-]=[N+]=[N-]`, the compound was called inactive.

Take `CC(C)(C)c1ccc(O)cc1`: the result was inactive.

Regarding `Nc1ccc2ccccc2c1`, the compound was classed as inactive.

Consider `CCOS(=O)(=O)OCC`, for which the compound was classed as inactive.

As for `CCOP(=S)(OCC)SCSCC`, the compound was classed as inactive.
